Results as given in PubChem BioAssay (Tox21).
Records with an inconclusive call do not appear. The source made the active and inactive calls. Unless noted, calls follow the shape of the full dose curve.

Columns and labels:
[1] = Nuclear factor erythroid 2-related factor 2/antioxidant responsive element (Nrf2/ARE) small molecule agonists: qHTS cell viability counter screen in human keratinocytes (AID 1919968; active = well fitted curve in the direction sought with a large enough effect in the repeat runs; an effect the other way counts as inactive or inconclusive; also: nearly all actives have a fitted effect of over 55% in size)
How it was run: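 CellTiter-Fluor fluorescence, read 1 h after reagent, gave viability in the same wells as the ARE-luciferase assay. KeratinoSens cells (1,500/well) had 23 h compound exposure at 37 C/5% CO2 following 5 h plating.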

[2] = Nuclear factor erythroid 2-related factor 2/antioxidant responsive element (Nrf2/ARE) small molecule agonists: luciferase reporter gene qHTS assay in human keratinocytes (AID 1919969); also: nearly all actives have a fitted effect of over 35% in size
[3] = biological target: Gonadotropin-releasing hormone receptor (Homo sapiens) (UniProt P30968); assay: Human gonadotropin-releasing hormone receptor (GnRHR) small molecule agonists, calcium flux assay in GnRHR-HEK293 cells (AID 1920063); also: nearly all actives have a fitted effect of over 35% in size
Chain of Gonadotropin-releasing hormone receptor (Homo sapiens) (P30968 whole entry, looked up): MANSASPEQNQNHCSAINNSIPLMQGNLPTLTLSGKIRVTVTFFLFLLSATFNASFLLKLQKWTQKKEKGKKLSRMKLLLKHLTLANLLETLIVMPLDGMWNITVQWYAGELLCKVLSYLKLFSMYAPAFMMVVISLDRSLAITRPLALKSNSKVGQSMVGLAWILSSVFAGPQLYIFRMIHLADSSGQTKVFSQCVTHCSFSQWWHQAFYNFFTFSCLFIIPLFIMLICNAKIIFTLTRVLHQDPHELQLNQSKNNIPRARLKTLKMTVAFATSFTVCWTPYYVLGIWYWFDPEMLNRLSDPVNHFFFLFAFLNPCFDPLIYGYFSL
How it was run: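 Agonist mode: compounds at 15 concentrations, in triplicate, went onto calcium dye-loaded GnRHR-HEK293 cells. Intracellular calcium was then followed as 480/540 nm fluorescence at 1 s intervals over 3 min.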

[4] = biological target: KiSS-1 receptor (Homo sapiens) (UniProt Q969F8); assay: Human kisspeptin (KISS1R) small molecule agonists, calcium flux assay in KISS1R-HEK293 cells (AID 1920064; active = well fitted curve in the direction sought with a large enough effect in the repeat runs; an effect the other way counts as inactive or inconclusive)
Chain of KiSS-1 receptor (Homo sapiens) (Q969F8 whole entry, looked up): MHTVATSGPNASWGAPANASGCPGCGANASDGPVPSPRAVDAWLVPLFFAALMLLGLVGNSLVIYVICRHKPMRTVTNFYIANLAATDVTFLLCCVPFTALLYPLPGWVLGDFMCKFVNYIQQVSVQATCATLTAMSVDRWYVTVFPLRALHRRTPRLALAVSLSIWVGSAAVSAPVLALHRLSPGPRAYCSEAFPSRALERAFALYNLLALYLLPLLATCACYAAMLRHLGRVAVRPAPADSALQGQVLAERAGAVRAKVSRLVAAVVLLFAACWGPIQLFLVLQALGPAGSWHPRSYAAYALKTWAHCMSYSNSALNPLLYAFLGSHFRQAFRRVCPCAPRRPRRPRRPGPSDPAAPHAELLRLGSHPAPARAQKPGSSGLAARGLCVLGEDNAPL
How it was run: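 Agonist mode: intracellular calcium rise tracked at 1 s intervals over 3 min (480/540 nm) immediately after compound addition to dye-loaded KISS1R-HEK293 stable cells. Each compound tested at 15 concentrations in triplicate.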

[5] = G protein-coupled receptor (GPCR) small molecule agonists, calcium flux assay: HEK293 wild type cell line counter screen (AID 1920065)
How it was run: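 Calcium flux counter screen: compound added in agonist mode at 15 concentrations in triplicate to dye-loaded parental HEK293 cells. Fluorescence (480/540) read kinetically for 3 min; ATP served as positive control.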

[6] = p53 small molecule agonists, cell-based qHTS assay with human liver microsomes (AID 1963577);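 also: p53 response element beta-lactamase reporter cells with liver microsomes plus NADPH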
How it was run: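 Metabolically competent format: test substances, human liver microsomes and NADPH (both 0.5 mg/mL final) incubated with p53RE-bla cells 16 h at 37 C. Beta-lactamase reporter signal then quantified by fluorescence.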

[7] = p53 small molecule agonists, cell-based qHTS assay with rat liver microsomes (AID 1963578)
How it was run: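 Each plate received p53RE-bla cells, then compound, then rat liver microsomes and NADPH (both 0.5 mg/mL final). Plates were held 16 h at 37 C, and beta-lactamase activity was detected with LiveBLAzer over 2 h.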

[8] = p53 small molecule agonists, cell-based qHTS assay with human liver microsomes: qHTS cell viability counter screen (AID 1963579); also: nearly all actives have a fitted effect of over 45% in size
How it was run: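 Tox21 library compounds, delivered from DMSO stocks, were tested on p53RE-bla cells together with 0.5 mg/mL human liver microsomes and 0.5 mg/mL NADPH (final) over 16 h at 37 C; CellTiter-Glo luminescence served as the cytotoxicity measure.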

[9] = p53 small molecule agonists, cell-based qHTS assay with rat liver microsomes: qHTS cell viability counter screen (AID 1963580); also: nearly all actives have a fitted effect of over 45% in size
How it was run: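 Rat liver microsome (0.5 mg/mL final) and NADPH (0.5 mg/mL final) co-incubation with compounds for 16 h at 37 C on HCT-116 p53RE-bla cells; cytotoxicity taken from intracellular ATP luminescence.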

[10] = p53 small molecule agonists, cell-based qHTS assay: qHTS cell viability counter screen (AID 1963581); also: nearly all actives have a fitted effect of over 45% in size
How it was run: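 Counter screen read by CellTiter-Glo luminescence (ATP content, 30 min at room temperature), run in the same wells as the beta-lactamase reporter read. HCT-116 p53RE-bla cells saw compounds for 16 h at 37 C.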

[11] = p53 small molecule agonists, cell-based qHTS assay (AID 1963582; active = well fitted activation curve with a large enough effect in the signal ratio in the repeat runs, not every such curve was filed as active; the % refers to the signal ratio)
How it was run: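 Read-out is beta-lactamase FRET fluorescence after 2 h at room temperature with LiveBLAzer B/G substrate. p53 response element-bla cells were treated 16 h at 37 C with compounds in DMSO, added 5 h after seeding.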

[12] = biological target: 5-hydroxytryptamine receptor 2A (Homo sapiens) (UniProt P28223); assay: 5-hydroxytryptamine receptor 2A (HTR2A) small molecule agonists, cell-based qHTS assay (AID 1963587); also: nearly all actives have a fitted effect of over 30% in size
Chain of 5-hydroxytryptamine receptor 2A (Homo sapiens) (P28223 whole entry, looked up): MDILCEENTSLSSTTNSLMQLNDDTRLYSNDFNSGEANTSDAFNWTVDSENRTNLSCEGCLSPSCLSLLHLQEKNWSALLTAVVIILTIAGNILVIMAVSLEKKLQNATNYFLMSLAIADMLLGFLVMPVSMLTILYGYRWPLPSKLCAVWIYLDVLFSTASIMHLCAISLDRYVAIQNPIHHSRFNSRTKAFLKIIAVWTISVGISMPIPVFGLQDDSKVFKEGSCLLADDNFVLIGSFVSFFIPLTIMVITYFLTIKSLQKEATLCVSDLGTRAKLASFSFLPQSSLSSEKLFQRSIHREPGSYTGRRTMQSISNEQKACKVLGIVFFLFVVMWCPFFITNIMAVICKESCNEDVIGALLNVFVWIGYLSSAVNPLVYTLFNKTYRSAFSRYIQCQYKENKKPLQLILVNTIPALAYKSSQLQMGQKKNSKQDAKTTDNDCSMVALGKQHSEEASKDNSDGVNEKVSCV
How it was run: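 Kinetic calcium-flux fluorescence (2 min, 1 sec intervals) after compound addition in agonist mode. HTR2A-CHO cells were cultured 18 h, then dye-loaded 1 h at 37 C.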

[13] = biological target: Muscarinic acetylcholine receptor M1 (Homo sapiens) (UniProt P11229); assay: Cholinergic receptor muscarinic 1 (CHRM1) small molecule antagonists, cell-based qHTS assay (AID 1963588); also: nearly all actives have a fitted effect of over 40% in size
Chain of Muscarinic acetylcholine receptor M1 (Homo sapiens) (P11229 whole entry, looked up): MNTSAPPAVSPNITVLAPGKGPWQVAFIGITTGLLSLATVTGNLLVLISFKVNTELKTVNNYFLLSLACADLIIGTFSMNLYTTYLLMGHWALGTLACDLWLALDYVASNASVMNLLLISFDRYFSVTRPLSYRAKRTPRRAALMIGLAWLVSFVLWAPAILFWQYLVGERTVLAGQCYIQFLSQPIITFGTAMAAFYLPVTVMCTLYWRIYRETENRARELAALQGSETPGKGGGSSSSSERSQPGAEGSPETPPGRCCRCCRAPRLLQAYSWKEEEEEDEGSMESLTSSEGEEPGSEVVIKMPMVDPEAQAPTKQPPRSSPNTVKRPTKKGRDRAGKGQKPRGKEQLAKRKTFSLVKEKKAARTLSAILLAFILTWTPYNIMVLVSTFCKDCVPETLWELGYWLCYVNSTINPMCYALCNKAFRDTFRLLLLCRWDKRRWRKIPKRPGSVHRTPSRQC
How it was run: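 Compounds were tested at 15 concentrations in three independent runs. Dye-loaded CHRM1-CHO cells were exposed 5 min at room temperature before stimulation by acetylcholine added at 50nM. Intracellular calcium was read kinetically on FDSS for 3 min.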

[14] = cAMP Responsive Elements (CRE) small molecule agonists, cell-based qHTS assay (AID 1963590)
How it was run: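 Agonist mode: compound added to CRE-bla HEK 293T cells (2,000/well, 18 h after plating) for 3 h at 37 C/5% CO2. Reporter activity detected via FRET beta-lactamase substrate, 2 h room-temperature loading.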

[15] = cAMP Responsive Elements (CRE) small molecule antagonists, cell-based qHTS assay (AID 1963591; active = well fitted inhibition curve with a large enough effect in the signal ratio in the repeat runs, not every such curve was filed as active; the % refers to the signal ratio)
How it was run: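 Antagonist mode: compounds are added alongside the adenylyl cyclase activator NKH477 (0.25 uM final) to CRE-bla HEK293T cells for 3 h. LiveBLAzer FRET substrate, 2 h at room temperature, reports bla expression.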

[16] = biological target: Beta-2 adrenergic receptor (Homo sapiens) (UniProt P07550); assay: Adrenergic beta2 receptor (ADRB2) small molecule antagonists, cell-based qHTS assay (AID 1963592); also: series mostly up to about 92 µM; nearly all actives have a fitted effect of over 50% in size
Chain of Beta-2 adrenergic receptor (Homo sapiens) (P07550 whole entry, looked up): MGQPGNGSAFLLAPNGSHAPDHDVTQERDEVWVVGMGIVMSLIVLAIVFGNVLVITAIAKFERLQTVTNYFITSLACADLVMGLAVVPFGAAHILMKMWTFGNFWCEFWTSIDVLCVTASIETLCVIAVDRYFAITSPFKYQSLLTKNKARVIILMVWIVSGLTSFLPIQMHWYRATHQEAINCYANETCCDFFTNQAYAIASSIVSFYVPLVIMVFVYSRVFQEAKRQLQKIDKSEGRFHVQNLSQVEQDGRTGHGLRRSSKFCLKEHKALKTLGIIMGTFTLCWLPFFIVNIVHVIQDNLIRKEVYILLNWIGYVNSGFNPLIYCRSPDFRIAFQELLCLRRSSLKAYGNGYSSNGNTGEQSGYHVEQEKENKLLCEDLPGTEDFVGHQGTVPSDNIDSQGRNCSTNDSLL
How it was run: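 Assay format: CHO-ADRB2 cells, 18-20hr seeding at 37C/5% CO2, then compound plus 1nM isoproterenol agonist mix for 0.5hr RT. Homogeneous time-resolved fluorescence cAMP detection after 1hr, expressed as 665/615 nm ratio.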

[17] = biological target: Beta-2 adrenergic receptor (Homo sapiens) (UniProt P07550); assay: Adrenergic beta2 receptor (ADRB2) small molecule agonists, cell-based qHTS assay (AID 1963593);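 also: CHO cells stably overexpressing human ADRB2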
How it was run: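 CHO cells stably over-expressing ADRB2 were plated overnight at 37C, then dosed with compounds plus a stimulation mix containing 100uM IBMX and 25uM Ro-20-1724 for 0.5hr at room temperature. cAMP was measured by HTRF competition, 1hr.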

[18] = biological target: D(2) dopamine receptor (Homo sapiens) (UniProt P14416); assay: Dopamine D2 receptor (DRD2) small molecule agonists, cell-based qHTS assay (AID 1963594); also: nearly all actives have a fitted effect of over 35% in size
Chain of D(2) dopamine receptor (Homo sapiens) (P14416 whole entry, looked up): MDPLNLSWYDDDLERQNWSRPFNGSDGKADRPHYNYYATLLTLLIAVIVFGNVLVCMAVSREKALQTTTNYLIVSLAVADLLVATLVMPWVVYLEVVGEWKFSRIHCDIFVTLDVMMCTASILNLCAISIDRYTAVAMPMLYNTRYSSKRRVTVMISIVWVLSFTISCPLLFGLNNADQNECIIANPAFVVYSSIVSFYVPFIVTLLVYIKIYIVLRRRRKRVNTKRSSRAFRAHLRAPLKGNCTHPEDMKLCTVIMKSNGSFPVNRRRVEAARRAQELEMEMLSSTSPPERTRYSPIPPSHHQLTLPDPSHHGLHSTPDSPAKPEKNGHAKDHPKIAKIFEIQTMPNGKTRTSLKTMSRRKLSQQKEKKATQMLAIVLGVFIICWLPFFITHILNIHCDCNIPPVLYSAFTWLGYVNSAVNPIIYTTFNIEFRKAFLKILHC
How it was run: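 cAMP accumulation in DRD2-HEK293 cells measured by HTRF after 1 h detection; compounds added 10 min before NKH477 (200nM […]) forskolin-analogue stimulation, 30 min at room temperature, with Ro20-1724 present at 0.1 mM final.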

[19] = biological target: D(2) dopamine receptor (Homo sapiens) (UniProt P14416); assay: Dopamine D2 receptor (DRD2) small molecule antagonists, cell-based qHTS assay (AID 1963595; active = well fitted inhibition curve with a large enough effect in the signal ratio in the repeat runs, with a control signal flat; the % refers to the signal ratio)
How it was run: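 Human DRD2 antagonist qHTS measuring cAMP by HTRF. The cells are exposed to compound for 10 min, then to NKH477 (200 nM) and quinpirole (12 nM) for 30 min at RT, with Ro20-1724 (0.1 mM) present throughout.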

Measured: Potency

NCCS(=O)(=O)O
inactive: all assays above

CC1(C)[C@@H]2CC[C@@]1(C)C(=O)C2
not listed: [12] | [13]
inactive: all other assays above

Cc1noc(NS(=O)(=O)c2ccc(N)cc2)c1C
not listed: [12] | [13]
inactive: all other assays above

CCCCNC(N)=O
not listed: [13] | [15]
inactive: all other assays above

CC(C)(Oc1ccc(C2CC2(Cl)Cl)cc1)C(=O)O (stereo not drawn)
not listed: [12] | [13]
inactive: all other assays above

ClC/C=C/CCl
inactive: all assays above

C[C@@H](O)[C@H]1C(=O)N2C(C(=O)O)=C(S[C@@H]3CN[C@H](C(=O)N(C)C)C3)[C@H](C)[C@H]12
not listed: [12] | [13]
inactive: all other assays above
